# Bioassay records: PubChem BioAssay, National Center for Advancing Translational Sciences (NCATS)
# uPA generation – qHTS for Inhibitors of Cell Surface uPA Generation; cell surface uPA generation assay, qHTS; Potency, µM (series often up to 38.3 µM), inactives show at the highest dose activity change, negative = inhibition, most hits filed as inhibitors; actives 0.31% (n = 330,000); AID 540303, 2011; active = well fitted inhibition curve with a large enough effect; inconclusive = small, poorly fitted or top-dose-only effect; inactive = no such curve, though single readings can be large or run the other way; tested in mouse RAW 264.7 cells; also: potency is read from the fitted curve at half-maximal effect; % is scaled to controls: 0 for no effect and ±100 for the full control effect; nearly all actives have a fitted effect of over 55% in size
# Integrin act MD – qHTS for Activators of Integrin-Mediated Alleviation for Muscular Dystrophy. actives 0.064% (n = 350,000). Potency, µM (titrated, usually from 38.3 µM), without a hit: top-dose activation, most hits filed as activators. alpha7betagal myoblasts, beta-gal FDG fluorescence, 48 h. AID 624291, 2012;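 also: potency is read from the fitted curve at half-maximal effect; 100% = response of the positive control SU9516; nearly all actives have a fitted effect of over 60% in size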
#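 alpha7betagal+/- myoblasts (passage 13, 250/well) treated 48 h at 37C with compounds at 1:260 dilution of DMSO stock. Lysed, then beta-galactosidase activity read as FDG fluorescence (ex 480/em 540) after 30 min, with pre-read for autofluorescence.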
# Nrf2 activator – qHTS of Nrf2 Activators | AREc32 ARE-luciferase reporter (MCF7-derived line), luminescence, 24 h | Potency, µM (highest dose often 46.1 µM), inactives show at the top dose activation, most hits filed as activators | actives 0.31% (n = 410,000) | AID 624171, 2012; also: potency is read from the fitted curve at half-maximal effect; % of control where 0% means no effect; nearly all actives have a fitted effect of over 65% in size
#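 Each well held 1000 AREc32 cells, which were incubated with compound for 24 hr at 37 deg C after overnight attachment, and ARE reporter activity was quantified by firefly luciferase luminescence.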
# 12-LOX inh – Primary qHTS assay for inhibitors of human arachidonate 12S-lipoxygenase (ALOX12): Round 2. Polyunsaturated fatty acid lipoxygenase ALOX12 (Homo sapiens), P18054. purified 12hLO, xylenol orange hydroperoxide absorbance. Potency, µM (top dose mostly 108 µM), for inactives: at the highest dose activity change, negative = inhibition, hits mostly inhibitors. actives 1.1% (n = 580,000); also: potency is read from the fitted curve at half-maximal effect; % is scaled to controls: 0 for no effect and ±100 for the full control effect
# Target sequence (P18054 whole entry, looked up): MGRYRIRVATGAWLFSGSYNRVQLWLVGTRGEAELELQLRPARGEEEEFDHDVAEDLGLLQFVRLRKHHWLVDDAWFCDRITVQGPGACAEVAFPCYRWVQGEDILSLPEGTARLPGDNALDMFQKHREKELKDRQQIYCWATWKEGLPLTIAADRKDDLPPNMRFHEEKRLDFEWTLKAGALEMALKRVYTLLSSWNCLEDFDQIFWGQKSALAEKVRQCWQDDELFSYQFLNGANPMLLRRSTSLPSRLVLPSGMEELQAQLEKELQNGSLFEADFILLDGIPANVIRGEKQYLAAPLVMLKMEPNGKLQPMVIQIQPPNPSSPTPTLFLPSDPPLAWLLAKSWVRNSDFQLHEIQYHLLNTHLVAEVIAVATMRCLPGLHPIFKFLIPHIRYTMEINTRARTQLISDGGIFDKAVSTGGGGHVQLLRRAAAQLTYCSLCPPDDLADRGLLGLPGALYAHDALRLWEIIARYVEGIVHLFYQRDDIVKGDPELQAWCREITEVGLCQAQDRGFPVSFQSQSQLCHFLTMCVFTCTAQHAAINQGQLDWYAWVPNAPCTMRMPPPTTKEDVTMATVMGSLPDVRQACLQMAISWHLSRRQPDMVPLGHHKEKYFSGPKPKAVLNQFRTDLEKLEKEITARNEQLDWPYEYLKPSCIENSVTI
#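 Purified human 12hLO (150 nM final) in 25 mM Hepes, 0.01% Triton X-100, pH 7.0 was preincubated 15 min at room temperature with compound. Then 40 uM arachidonic acid was added, 30 min. Hydroperoxide was read by Fe-XO absorbance ratio 573/405 nm.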
# IL2 activator – qHTS of IL-2 Activators | IL-2 activation reporter assay, cell-based qHTS; stimulated with anti-CD3/CD4/CD28 beads; in transgenic mouse T cells | activation, % (series mostly up to about 46 µM) | actives 0.065% (n = 360,000) | AID 652025, 2013; in the data active = activation above about 50%; inconclusive = mostly about 30% to 49%; also: 0% is about no effect
#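 Readout: EGFP and DsRed signals by fluorescent plate cytometry. Unstimulated transgenic mouse T cells received compound 60 min before antibody-bead stimulation, then incubated 18 h at 37 degrees C.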
# * marks the source's active call; other numbers are inactive results; ? = inconclusive; . = no result shown; [ ] = dose if it differs, or a comment. Compounds with a hit are over-represented: about 1.5% of the library has one in this group of screens. Unless noted, calls follow the shape of the dose curve; as a rule, active = well fitted curve in the direction sought with a large enough effect; inconclusive = small, poorly fitted or top-dose-only effect, or another doubt; inactive = no such curve, though single readings can be large; an effect the other way counts as inactive or inconclusive.
SMILES,uPA generation,Integrin act MD,Nrf2 activator,12-LOX inh,IL2 activator
CCN(CC)S(=O)(=O)c1ccc2c(c1)cc(C(=O)NCCc1ccco1)n2C,.,.,.,-25%,.
c1ccc(CN2CCN(c3nc(NCc4ccco4)c4ccccc4n3)CC2)cc1,-14%,-42%,8%,40µM*,0
Cc1cccc(Nc2nc3ccccc3n3c(N)nnc23)c1,.,.,9%,5%,.
NC(=O)c1ccsc1NC(=O)c1ccc([N+](=O)[O-])o1,7.1µM*,-55%,4%,16%,0
O=C(NCC1CC1)c1cccc(OC2CN(Cc3ccc(F)cc3F)C2)c1,.,.,.,25µM*,.
CCCC(=O)Oc1c(Sc2ccc(Cl)cc2)c(C)nn1-c1ccccc1,.,.,0%,45µM*,.
Cc1ccccc1/C=C1\Oc2ccccc2C1=O,-8%,3%,13µM*,-6%,0
COC(=O)c1cc(-c2ccccc2)sc1N,-4%,6%,16µM*,?,-2
O=C1Nc2ccccc2CN(Cc2ccc(Cl)cc2)C12CCNC2 (configuration not stated),.,.,.,20µM*,.
O=C(O)c1cccc(N2C(=O)/C(=C/c3ccc(SCc4ccc(Cl)cc4)o3)SC2=S)c1,8%,-41%,0%,3.5µM*,0
CCc1ccc(Nc2n[n+](-c3ccccc3)c(-c3ccc(N(CC)CC)cc3)s2)cc1,?,-44%,8%,40µM*,0
COc1cc(/C=C(/C#N)C(=O)c2c(Cl)cccc2Cl)cc(OC)c1OC,.,.,.,0.5µM*,.
Clc1ccc(-c2ccn[nH]2)cc1,-15%,18%,5%,?,1
N#CCc1ccc(NC(=O)CNc2ccc(F)cc2Cl)cc1,.,.,.,-19%,.
O=C(CCc1ncc(-c2ccc(Cl)cc2)o1)N1CCC(C(=O)N2CCCC2)CC1,.,.,.,3%,.
COc1cccc(CN2CCCC(C(=O)Nc3ccc(-c4cscn4)cc3)C2)c1 (configuration not stated),7.1µM*,-34%,1%,224%,-2
O=C(c1ccco1)N1CCN(CCOCCOc2cccc3ccccc23)CC1,3%,-29%,3%,?,-2
COC(=O)c1oc(-c2ccc(Cl)cc2)nc1C,.,-333%,4%,-14%,0
Cc1cc(F)ccc1Nc1ncncc1-c1nc(-c2ccccc2)no1,.,.,.,48%,.
Cn1c(CCc2cccc(NC(=O)c3ccc(C#N)cc3)c2)nc2ccccc21,.,.,.,47%,.
Cc1ccc(-n2c(O)c(C=Nc3ccccc3-c3n[nH]c(=S)[nH]c3=O)c3ccccc3c2=O)cc1C,3%,27%,0%,?,0
Nc1cc(=O)[nH]c(SCC(=O)N2N=C(c3ccc(Cl)cc3)CC2c2ccco2)n1 (configuration not stated),0%,2%,6%,40µM*,-1
Cc1ccccc1-c1cc(C(=O)Nc2nncs2)c2ccccc2n1,.,.,.,-22%,.
O=C(Nc1ccc2ccccc2c1)c1ccc(Cl)cc1,10µM*,21%,1%,2%,3
COc1cc(/C=N/n2c(-c3ccccc3)n[nH]c2=S)ccc1O,-10%,-14%,1%,?,1
SMILES,uPA generation,Integrin act MD,Nrf2 activator,12-LOX inh,IL2 activator
CCc1cc(CC)n(-c2nc3c(c(=O)n(CC(N)=O)c(=O)n3C)n2C)n1,.,.,.,24%,.
CN(C)c1ncccc1CNC(=O)Cc1ccc(F)cc1,.,.,.,-7%,.
COC(=O)CN1C(=O)N/C(=C/c2ccc(C)o2)C1=O,-1%,-11%,4%,?,-1
O=C(CCNC(=O)c1ccccc1)NCc1coc(-c2cccs2)n1,.,.,.,-14%,.
C[C@@H]1CN(Cc2nc3c(n2Cc2ccccc2)C(=O)N(Cc2ccccc2F)CCN3)C[C@H](C)O1,.,.,.,13%,.
CN(C)/N=C/C=C1\CCC/C(=C/c2cccs2)C1=O,?,-34%,10µM*,14%,1
CCc1nn(-c2ccc(OC)cc2)c(Oc2ccccc2F)c1CCC(=O)NCC1CC1,.,.,.,10%,.
Cc1cccc(C)c1NC(=O)C(c1ccc(C#N)cc1)n1c(=O)c(-c2ccco2)nc2ccccc21 (configuration not stated),.,.,.,11µM*,1
Cc1ccc(C2C3=C(CCCC3=O)Nc3nc(SCCC(C)C)[nH]c(=O)c32)o1 (configuration not stated),.,.,.,7.9µM*,.
Cc1cc(C)c2c(=O)n(CC(=O)Nc3cccc(Cl)c3C)sc2n1,3%,-50%,-1%,0.71µM*,-4
O=C(COC(=O)c1csc(NCc2ccccc2)n1)NC1CCCC1,.,.,.,-2%,.
CN=c1scc(-c2ccc(OC)cc2)n1/N=C(\C)c1cccnc1,.,5µM*,4%,12%,-6
Cc1ccc(C(=O)NC23CC4CC(CC(C4)C2)C3)cc1Cl,.,.,.,9%,.
O=C1C(=Cc2ccco2)CCCC1=Cc1ccco1,-14%,-18%,3.2µM*,25µM*,0
O=C(NC(=S)NCc1ccc(F)cc1)c1ccccc1,2%,-8%,1%,16µM*,2
CCNC(=S)N/N=C/c1ccccc1[N+](=O)[O-],2%,-8%,6%,-19%,-1
c1ccc(-c2nnc(-c3ccccc3)o2)cc1,-14%,15%,4.5µM*,318%,0
Cc1c(Cl)cccc1NC(=S)NCCC(c1ccccc1)c1ccccc1,2%,?,0%,25µM*,-1
Cc1[nH]c2ccccc2c1/C=C(\C#N)C(=O)NCC1CCCO1 (configuration not stated),-1%,?,4%,-25%,0
O=C(Cc1ccc(N2CCNC2=O)cc1)N1CCCC(Nc2cccc(F)c2)C1 (configuration not stated),1.4µM*,-19%,0%,27%,-1
CCc1nnc(NS(=O)(=O)c2ccc(NC(=S)NC(=O)/C=C/c3ccc(OC)cc3)cc2)s1,-10%,9%,1%,-28%,-2
CCS(=O)(=O)N1CCCC(C(=O)c2ccc(OC)cc2C)C1 (configuration not stated),.,11µM*,-1%,0%,1
O=C(O)Cn1cc(-c2ccccc2)ncc1=O,.,.,.,-109%,.
COc1ccc(NC(=O)CN2CCCCC2)cc1S(=O)(=O)N1CCCCC1,-9%,-3%,0%,2.5µM*,1
O=C1N=C(N2CCOCC2)S/C1=C/c1ccc(-c2ccc(F)cc2)o1,-5%,-24%,3%,-7%,1
Cc1cc(S(=O)(=O)c2ccc([N+](=O)[O-])cn2)ccc1Br,-8%,-36%,13µM*,124%,-1
O=S(=O)(Nc1cc2nc3ccccc3nc2n1Cc1ccccc1)c1ccc(Cl)cc1,-2%,19%,0%,45µM*,19
CN(C)CCNC(=O)C(=O)Nc1cccc2[nH]ccc12,.,.,.,28%,.
